KDM4E inh – inhibitors of human JMJD2E histone demethylase; actives 1.6% (n = 230,000); B2RXH2; Potency, µM (doses to about 57.1 µM), for inactives: top-dose activity change, negative = inhibition, usual class: inhibitors; JMJD2E catalytic domain, FDH-coupled NADH fluorescence (FDH is formaldehyde dehydrogenase); AID 2147; active means well fitted inhibition curve with a large enough effect, not every such curve was filed as active; inconclusive means small, poorly fitted or top-dose-only effect, or another doubt; inactive means no such curve, though single readings can be large or run the other way;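 further: potency means the concentration at half of the fitted maximal effect; 0% = wells with enzyme and -100% = buffer wells without enzyme; nearly all actives have a fitted effect of over 50% in size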
Target sequence (B2RXH2 1-337 limits assumed): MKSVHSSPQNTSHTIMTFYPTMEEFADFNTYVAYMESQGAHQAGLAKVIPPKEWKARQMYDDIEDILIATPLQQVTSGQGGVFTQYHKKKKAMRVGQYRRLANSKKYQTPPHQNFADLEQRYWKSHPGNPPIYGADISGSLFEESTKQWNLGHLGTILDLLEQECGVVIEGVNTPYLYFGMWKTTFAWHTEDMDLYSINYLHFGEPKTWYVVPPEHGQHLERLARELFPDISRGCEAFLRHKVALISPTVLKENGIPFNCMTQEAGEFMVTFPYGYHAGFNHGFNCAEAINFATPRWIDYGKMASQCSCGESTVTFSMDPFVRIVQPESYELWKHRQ
GoLoco inh red – blocks human Gai1 binding to RGS12 GoLoco peptide, red readout. Gai1:RGS12 GoLoco peptide FP, rhodamine, 10 min. actives 0.44% (n = 230,000). P63096. Potency, µM (doses to about 61.6 µM), for the others: at the top dose activity, negative = inhibition, usual class: inhibitors; active means well fitted inhibition curve with a large enough effect, not every such curve was filed as active; inactive means no such curve, though single readings can be large or run the other way; further: potency means the concentration at half of the fitted maximal effect; nearly all actives have a fitted effect of over 30% in size
Sfp inh – blocks B. subtilis Sfp PPTase activity; AID 1490; Potency, µM, inactives show largest response in the series, negative = inhibition, usual class: inhibitors; Q9F4F7; actives 3.5% (n = 310,000); Biochemical Sfp PPTase activity, qHTS;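 further: the enzyme is Sfp with the accession as filed and its product quenches rhodamine fluorescence; potency means the concentration at half of the fitted maximal effect; 0% = enzyme reaction without inhibitor and -100% = no enzyme wells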
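Reaction rates are the 30-min fluorescence difference (ex 525, em 598 nm) in wells containing 15 nM Sfp, 5 uM rhodamine-CoA and 12.5 uM BHQ-2-YbbR at pH 7.6 with 10 mM MgCl2.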
FBPA coupling cs – inhibits coupling enzyme system, counter-screen for aldolase hits | coupling enzyme system counterscreen, AmpLite Red fluorescence | activity change, negative = inhibition, % at 58.2 µM, hits read low | actives 0.67% (n = 290,000) | AID 2472; in the data active means activity change below about -30%
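Counterscreen lacking aldolase: glyceraldehyde-3-phosphate coupling-enzyme reagent preincubated 10 min at RT with compound (at 57.5 uM final), then substrate/coupling system with AmpLite Red added; fluorescence read at 525/598 nm after 20 min RT.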
NPSR antag – antagonists of human neuropeptide S receptor cAMP signaling | Q6W5P4 | CHO-NPSR cells, cAMP TR-FRET, antagonist mode | actives 1% (n = 220,000) | Potency, µM (top dose mostly 38.3 µM), for inactives: top-dose activity change, negative = inhibition, hits mostly inhibitors; further: potency means the concentration at half of the fitted maximal effect; nearly all actives have a fitted effect of over 50% in size
Target sequence (Q6W5P4 whole entry, looked up): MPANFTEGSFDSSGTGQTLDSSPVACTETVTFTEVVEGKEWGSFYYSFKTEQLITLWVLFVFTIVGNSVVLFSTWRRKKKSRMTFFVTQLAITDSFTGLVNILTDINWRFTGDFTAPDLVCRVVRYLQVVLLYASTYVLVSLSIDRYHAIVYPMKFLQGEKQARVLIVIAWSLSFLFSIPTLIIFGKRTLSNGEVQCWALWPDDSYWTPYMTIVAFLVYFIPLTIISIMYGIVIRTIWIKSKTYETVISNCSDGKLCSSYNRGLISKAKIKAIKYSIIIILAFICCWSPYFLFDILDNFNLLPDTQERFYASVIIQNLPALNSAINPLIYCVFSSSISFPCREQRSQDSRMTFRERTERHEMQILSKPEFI
ALDH1A1 block – inhibitors of human aldehyde dehydrogenase 1A1; P00352; Purified ALDH1A1, NADH fluorescence, propionaldehyde substrate; Potency, µM (titrated, usually from 75.3 µM), for inactives: at the highest dose activity, negative = inhibition, hits mostly inhibitors; actives 7.3% (n = 220,000); AID 1030; active means well fitted inhibition curve with a large enough effect, not every such curve was filed as active; inconclusive means small, poorly fitted or top-dose-only effect, or another doubt; inactive means no such curve, though single readings can be large or run the other way;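 further: potency means the concentration at half of the fitted maximal effect; plate controls were no enzyme wells and a reference inhibitor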
Numbers without * were called inactive; ? = inconclusive; . = no result given; [ ] = dose if it differs, or a comment. Most compounds without a hit are left out; they make up all but 8.5% or so of the library. Unless noted, the call rests on the fitted dose curve; in most records, active means well fitted curve in the direction sought with a large enough effect; inconclusive means small, poorly fitted or top-dose-only effect, or another doubt; inactive means no such curve, though single readings can be large; an effect the other way counts as inactive or inconclusive. Unless noted, on the % scale 0 is the no-effect control and ±100 the full control effect.

SMILES	KDM4E inh	GoLoco inh red	Sfp inh	FBPA coupling cs	NPSR antag	ALDH1A1 block
Cc1cc(C)c2c(n1)SCC(=O)N2CC(=O)Nc1cccc(Cl)c1	.	.	7.6%	2.0	.	.
Cc1cc(C(=O)Nc2c(F)cc(F)cc2Br)n(-c2ccccc2)n1	.	.	16.9%	-0.4	.	.
CC/C(=N\NC(=O)c1ccc(-c2ccccc2)cc1)C12CC3CC(CC(C3)C1)C2	2.9%	7.3%	1.9%	0.9	4.3%[46.1 µM]	12.6µM*
Cc1oc(S(=O)(=O)N2CCOCC2)cc1C(=O)Nc1ccc(Cl)cc1	1.7%	-3.1%	25.9%	0.1	2.4%	.
CCCCC/C=C\C\C=C/C=C/C=C/[C@@H](SC[C@H](NC(=O)CC[C@H](N)C(=O)O)C(=O)NCC(=O)O)[C@@H](O)CCCC(=O)O	.	-3.3%	7.4%	.	.	?
CCN1C(=O)C2(C(C(=O)c3cc4ccccc4o3)=C(O)C(=O)N2CCCN2CCOCC2)c2ccccc21 (configuration not stated)	-6.0%	-0.9%	19.4%	12.9	7.94µM*	.
O=C1C2C3C=CC(CNS(=O)(=O)c4ccccc4)(O3)C2C(=O)N1c1ccc(Cl)cc1 (configuration not stated)	7.0%	-18.6%	25.1µM*	3.5	2.2%	0.631µM*
CC1c2ccccc2SC(CCCN(C)C)c2ccccc21 (configuration not stated)	2.5%	-5.3%	44.7µM*	-9.6	23.6%	-0.9%
Cc1nc2c(c(=O)n1Cc1ccccc1Cl)c1nc3ccccc3nc1n2Cc1ccco1	?	34.4%	2.82µM*	1.9	12.6µM*	?
Cc1cccc(CNc2cc(-c3ccoc3)ncn2)c1	?	17.9%	14.1µM*	-0.7	.	?
OCCC1CN(Cc2ccccc2OC2CCCC2)CCN1Cc1ccsc1 (configuration not stated)	9.8%	-3.9%	10.7%	1.4	8.6%	?
COc1cc(CO)c(OC)c([N+](=O)[O-])c1	.	.	-12.5%	-1.1	.	.
NS(=O)(=O)c1ccc(-c2ccc(/C=C3\C(=O)Nc4ccccc43)o2)cc1	.	.	12.4%	-0.3	.	.
NNC(=O)c1ccc(N2CCCCCC2)c([N+](=O)[O-])c1	10.8%	5.2%	12.9%	3.7	4.5%	1.58µM*
c1ccc2c(c1)nc(NC1CCCCC1)c1nncn12	8.1%	5.2%	-15.8%	-1.5	-0.4%	10µM*
CSc1ccc(CCNC(=O)CCc2nnc3ccc(N4CCC5(CC4)OCCO5)nn23)cc1	.	.	5.0%	0.2	.	.
CC(NCc1ccc(S(N)(=O)=O)cc1)C(=O)N1CCc2ccccc21 (configuration not stated)	-1.1%	2.1%	4.0%	-0.9	3.5%	.
O=C1CC(N2CCN(c3ccccn3)CC2)C(=O)N1CC(c1ccccc1)c1ccccc1 (configuration not stated)	-4.5%	-7.9%	-12.0%	-1.8	-8.8%	3.16µM*
CN1c2cc3c(cc2N=C(c2ccc(C(=O)O)cc2)c2ccccc21)C(C)(C)CCC3(C)C	-1.9%	8.8%	-12.9%	1.0	.	9.0%
CC1CCCN(C(c2cccs2)c2nnnn2Cc2ccccc2)C1 (configuration not stated)	-9.2%	11.7%	-20.0%	-0.6	?	3.16µM*
CCNC(=O)C/C(C)=N/NC(=O)C12CC3CC(CC(C3)C1)C2	-7.6%	-12.4%	-3.1%	-2.0	-8.8%[46.1 µM]	3.98µM*
COc1ccccc1NS(=O)(=O)c1cc(NC(=O)c2cccs2)ccc1N1CCCC1	?	-8.1%	20µM*	-0.1	-13.6%	12.6µM*
COc1ccc(NC(C)(C)c2nnnn2-c2c(C)cccc2C)cc1	-11.9%	11.6%	-3.9%	-0.5	14.4%	?
O=C1CS/C(=C\[N+](=O)[O-])N1c1ccccc1	-21.0%	35.6%	-4.8%	0.6	-24.9%[46.1 µM]	5.01µM*
Cc1nnsc1C(=O)N/N=C/c1ccc2ccccc2c1O	22.4µM*	.	5.8%	3.8	6.3%[46.1 µM]	-0.9%
SMILES	KDM4E inh	GoLoco inh red	Sfp inh	FBPA coupling cs	NPSR antag	ALDH1A1 block
COc1ccc2[nH]c(=O)c(C(c3nnnn3CC3CCCO3)N3CCCCC3)cc2c1 (configuration not stated)	?	-5.1%	11.7%	0.0	-7.0%	?
CCOP(=O)(O)c1ccccc1OCCOCCOc1ccccc1P(=O)(O)OCC	-4.3%	3.1%	17.1%	3.0	-13.2%[46.1 µM]	3.98µM*
CCCCCC(O)/C=C/C=C\CCCCCCCC(=O)O (configuration not stated)	14.8%	2.1%	4.4%	-1.9	.	4.4%
Cc1ccc(NNC(=O)c2snnc2C)cc1Cl	?	7.8%	-5.8%	-0.9	12.2%	.
CC(=O)c1cc(F)c(N2CCCCCC2)cc1C	-5.5%	4.7%	2.5%	-1.9	-5.3%[46.1 µM]	7.9%
CCc1nc(N[C@@H](Cc2c[nH]c3ccccc23)C(=O)O)c2oc3ccccc3c2n1	2.4%	3.6%	15.2%	9.2	-11.6%[46.1 µM]	2.9%
CCOC(=O)N1CCC(NC(=O)c2ccc3c(Cl)c4c(nc3c2)CCCC4)CC1	-4.1%	-7.2%	25.1µM*	2.2	-1.9%	?
CC(Oc1ccc2c(c1)oc(=O)c1ccccc12)C(=O)NCCN1CCOCC1 (configuration not stated)	.	.	0.8%	4.6	.	.
Cc1cccc2cc(CN(CC3CCCO3)C(c3nnnn3Cc3ccco3)C(C)C)c(=O)[nH]c12 (configuration not stated)	0.6%	7.6%	-7.6%	-3.9	?	6.31µM*
CC1CCCC(N2CCN(C(=O)c3ccc([N+](=O)[O-])cc3)CC2)C1 (configuration not stated)	.	.	-14.4%	-0.4	.	.
COCC(C)n1c(C)cc(C(=O)COC(=O)C2=NN(c3ccccc3)C(=O)CC2)c1C (configuration not stated)	4.8%	7.2%	18.1%	2.8	2.5%	11.5%
COC(=O)C1=C[C@@H](C(=O)OC)C2C3=C(C(=O)[C@@]2(C)NC(=O)c2ccccc2)[C@H](C)n2c(=O)n(-c4ccccc4)c(=O)n2[C@@H]3C1 (some centres not stated)	.	.	4.4%	2.5	.	.
CCCN1CCN(c2ncnc3c2nnn3Cc2ccccc2)CC1	1.7%	-6.7%	-20.9%	-3.4	-14.4%[46.1 µM]	10µM*
COc1cccc(C(=O)N2CCN(C(=O)c3cccc4ccccc34)CC2)c1OC	3.7%	3.1%	15.2%	0.8	9.1%[46.1 µM]	?
CC(c1ccccc1)N1CCC(CNC(=S)Nc2cccc(Cl)c2)C1 (configuration not stated)	?	10.7%	3.6%	-0.1	-55.3%	-11.2%
CC(=O)Nc1cc(CN2CCCCC2)c(O)c2ncccc12	.	1.3%[14.2 µM]	.	.	.	8.5%[13.5 µM]
CCOC(=O)C1CCCN(c2nc3c(C)cccn3c(=O)c2/C=C(\C#N)C(=O)NCc2ccco2)C1 (configuration not stated)	?	3.4%	-25.0%	4.2	48.6%	?
O=C(CC(c1ccco1)S(=O)(=O)c1ccccc1)c1ccc(F)cc1 (configuration not stated)	?	-20.6%	7.94µM*	1.1	-5.4%[46.1 µM]	?
COCCNC(=O)/C(C#N)=C/c1cccc(/C=C(\C#N)C(=O)NCCOC)c1	-3.4%	-4.1%	20µM*	1.0	-0.2%	?
CC1(C)Cc2nc3nc(SCC(=O)NCCc4ccccc4)n(-c4ccccc4)c(=O)c3cc2CO1	?	21.6%	-3.0%	0.7	-12.6%[46.1 µM]	2.51µM*
COc1ccccc1/C=C\C(=O)NCC(=O)N/N=C/c1cccc(OC)c1O	.	.	?	-0.4	.	.
O=C(CNc1ccccc1)Nc1ccc(F)cc1	-0.2%	-0.7%	1.4%	4.3	1.8%[46.1 µM]	14.1µM*
COc1cccc(C2C(C(=O)c3cc4ccccc4o3)=C(O)C(=O)N2CCN2CCOCC2)c1 (configuration not stated)	.	.	14.2%	11.4	.	.
O=C(c1cccs1)N1N=C(c2ccccc2)CC1c1ccc(O)cc1 (configuration not stated)	85.8%	5.0%	20µM*	1.5	-27.6%	?

Assay outcomes deposited in PubChem BioAssay by National Center for Advancing Translational Sciences (NCATS).
